Measurements: PubChem BioAssay (NCI)
This is part of a sample that, as a whole, favours compounds with a hit. Of some 79,000 tested, about 15% had one in any assay. Activity calls are given as the source filed them. Cut-off read from the data, not from the text of the source: active = growth inhibition above about 70%; inactive = the rest.

Columns and labels:
[1] = NCI Yeast Anticancer Drug Screen. Data for the rad52 strain (AID 147);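 note: 0% = growth of vehicle-treated control cultures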; conditions: S. cerevisiae rad52 mutant growth inhibition, stronger effect = higher value
In short: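 Read-out: growth inhibition versus vehicle-treated controls. Cells were a DNA repair-deficient yeast strain treated with compounds.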

[2] = NCI Yeast Anticancer Drug Screen. Data for the wt1 strain (AID 149);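 note: 0% = growth of vehicle-treated wt1 cultures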; conditions: S. cerevisiae wt1 strain (SPY 50644) growth inhibition, stronger effect = higher value
In short: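 Using yeast strain wt1, compound-induced growth inhibition was determined against vehicle-treated cultures.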

[3] = NCI Yeast Anticancer Drug Screen. Data for the rad50EPP+ strain (AID 151);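 note: 0% = growth of vehicle-treated control cultures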; conditions: S. cerevisiae rad50 mutant strain, stronger effect = higher value
In short: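 Growth inhibition read against vehicle controls in rad50EPP+ yeast, a strain altered in DNA damage repair, after compound exposure.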

[4] = NCI Yeast Anticancer Drug Screen. Data for the rad50 strain (AID 155);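 note: 0% = growth of vehicle-only cultures of the same strain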; conditions: S. cerevisiae rad50 strain growth inhibition, stronger effect = higher value
In short: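 Relative growth inhibition (compound vs vehicle) was measured in yeast with a defined repair-gene alteration.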

[5] = NCI Yeast Anticancer Drug Screen. Data for the mec2-1 strain (AID 157); conditions: S. cerevisiae mec2-1 strain, stronger effect = higher value
In short: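 Yeast mec2-1 mutant treated with compound. Readout: growth inhibition vs vehicle controls.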

[6] = NCI Yeast Anticancer Drug Screen. Data for the rad14 strain (AID 159);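 note: 0% = growth of vehicle-treated control cultures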; conditions: S. cerevisiae rad14 strain growth inhibition, stronger effect = higher value
In short: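 Screen for anticancer potential: a yeast strain altered in DNA damage repair is grown with compound, and reduced growth is quantified against vehicle controls.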

[7] = NCI Yeast Anticancer Drug Screen. Data for the sgs1 mgt1 strain (AID 161);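 note: 0% = growth of cultures given vehicle only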; conditions: S. cerevisiae sgs1 mgt1 strain, stronger effect = higher value
In short: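 Test agents were incubated with a DNA-repair-mutant yeast strain. Growth was then read and compared against vehicle-treated controls.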

[8] = NCI Yeast Anticancer Drug Screen. Data for the CLN2oe strain (AID 163);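 note: 0% = growth of vehicle-only control cultures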; conditions: S. cerevisiae CLN2oe strain, stronger effect = higher value
In short: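 Read-out: yeast growth inhibition, expressed relative to vehicle-only controls. The strain bears an engineered cell-cycle alteration.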

[9] = NCI Yeast Anticancer Drug Screen. Data for the cln2 rad14 strain (AID 165);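 note: 0% = growth equal to vehicle treated cultures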; conditions: S. cerevisiae cln2 rad14 strain, stronger effect = higher value
In short: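 cln2 rad14 yeast strain; compound exposure; growth inhibition read vs vehicle controls.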

[10] = NCI Yeast Anticancer Drug Screen. Data for the bub3 strain (AID 167); conditions: S. cerevisiae bub3 mutant strain, stronger effect = higher value
In short: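 Screening used yeast with an engineered genetic alteration affecting cell cycle control. Compound-exposed cultures were compared with vehicle cultures, and reduced growth was taken as inhibition.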

[11] = NCI Yeast Anticancer Drug Screen. Data for the wt2 strain (AID 169);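 note: 0% = growth of vehicle-treated yeast cultures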; conditions: S. cerevisiae wt2 strain growth inhibition, stronger effect = higher value
In short: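 Read-out: growth inhibition versus vehicle-treated control cultures after compound exposure of the yeast strain.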

[12] = NCI Yeast Anticancer Drug Screen. Data for the mlh1 strain (AID 171);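 note: 0% = growth of vehicle-treated control cultures of the same strain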; conditions: S. cerevisiae mlh1 strain growth inhibition, stronger effect = higher value
In short: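 Read-out: growth inhibition versus vehicle controls. Strain: engineered yeast with a defined DNA repair or cell cycle defect, compound-treated.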

[13] = NCI Yeast Anticancer Drug Screen. Data for the sgs1 strain (AID 173);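 note: 0% = growth of vehicle-only control cultures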; conditions: S. cerevisiae sgs1 mutant, stronger effect = higher value
In short: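 Read-out: yeast growth inhibition relative to vehicle controls, following compound exposure of a strain with a defined DNA repair/cell cycle alteration.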

[14] = NCI Yeast Anticancer Drug Screen. Data for the mlh1 rad18 strain (AID 175); conditions: S. cerevisiae mlh1 rad18 strain growth inhibition, stronger effect = higher value
In short: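 Yeast w/ defined DNA-repair lesions; compound exposure; growth vs vehicle controls → % inhibition.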

[15] = NCI Yeast Anticancer Drug Screen. Data for the rad18 strain (AID 177); conditions: S. cerevisiae rad18 mutant growth inhibition, stronger effect = higher value
In short: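 Readout: growth inhibition vs vehicle controls. Cells: genetically altered yeast strain, DNA repair defect.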

[16] = at 5.0 µM (retest, dose inferred, filed as 0.5)
[17] = at 50.0 µM (retest, dose inferred, filed as 5.0)

Measured: growth inhibition

COc1cc(N(C)C)ccc1/C=C\c1ccnc2ccccc12
inactive: [1]; at 1.2 µM -5% | [1]; at 3.7 µM -7% | [1]; at 11.0 µM -6% | [1]; at 33.0 µM -5% | [1]; at 100.0 µM -10% | [2]; at 1.2 µM -5% | [2]; at 3.7 µM -7% | [2]; at 11.0 µM -7% | [2]; at 33.0 µM -9% | [2]; at 100.0 µM -7% | [3]; at 1.2 µM -2% | [3]; at 3.7 µM -2% | [3]; at 11.0 µM 10% | [3]; at 33.0 µM 16% | [3]; at 100.0 µM 12% | [4]; at 1.2 µM -5% | [4]; at 3.7 µM -7% | [4]; [16] -10% | [4]; at 11.0 µM -3% | [4]; at 33.0 µM -1% | [4]; [17] -10% | [4]; at 50.0 µM 2.3% | [4]; at 100.0 µM 1% | [5]; at 1.2 µM -4% | [5]; at 3.7 µM -7% | [5]; [16] -11% | [5]; at 11.0 µM -8% | [5]; at 33.0 µM -4% | [5]; [17] -19% | [5]; at 50.0 µM -8.75% | [5]; at 100.0 µM 0% | [6]; at 1.2 µM -5% | [6]; at 3.7 µM -4% | [6]; at 11.0 µM 0% | [6]; at 33.0 µM 6% | [6]; at 100.0 µM 37% | [7]; [16] 0% | [7]; [17] 64% | [7]; at 50.0 µM -4.05% | [8]; at 1.2 µM -11% | [8]; at 3.7 µM -13% | [8]; at 11.0 µM -18% | [8]; at 33.0 µM -15% | [8]; at 100.0 µM -9% | [9]; [16] -17% | [9]; [17] -13% | [9]; at 50.0 µM -3.5% | [10]; at 1.2 µM -5% | [10]; at 3.7 µM -11% | [10]; [16] -14% | [10]; at 11.0 µM -14% | [10]; at 33.0 µM -10% | [10]; [17] -3% | [10]; at 50.0 µM -5.95% | [10]; at 100.0 µM 4% | [11]; at 1.2 µM -4% | [11]; at 3.7 µM -7% | [11]; at 11.0 µM -4% | [11]; at 33.0 µM 16% | [11]; at 100.0 µM 31% | [12]; at 1.2 µM -1% | [12]; at 3.7 µM -6% | [12]; at 11.0 µM 3% | [12]; at 33.0 µM 22% | [12]; at 100.0 µM 38% | [13]; at 1.2 µM -4% | [13]; at 3.7 µM -5% | [13]; at 11.0 µM 10% | [13]; at 33.0 µM 36% | [13]; at 100.0 µM 45% | [14]; [16] -8% | [14]; [17] 32% | [14]; at 50.0 µM 2.15% | [15]; at 1.2 µM -4% | [15]; at 3.7 µM -2% | [15]; at 11.0 µM -1% | [15]; at 33.0 µM 9% | [15]; at 100.0 µM 14%

OCCNCCOc1ccc(/C(=C(/Cl)c2ccccc2)c2ccccc2)cc1
active: [1]; at 33.0 µM 98% | [1]; at 100.0 µM 97% | [2]; at 33.0 µM 98% | [2]; at 100.0 µM 97% | [3]; at 33.0 µM 70% | [3]; at 100.0 µM 98% | [4]; at 33.0 µM 98% | [4]; [17] 98% | [4]; at 50.0 µM 87.1% | [4]; at 100.0 µM 97% | [5]; at 33.0 µM 98% | [5]; [17] 99% | [5]; at 50.0 µM 94.3% | [5]; at 100.0 µM 97% | [6]; at 11.0 µM 76% | [6]; at 33.0 µM 98% | [6]; at 100.0 µM 97% | [7]; [17] 98% | [7]; at 50.0 µM 93.8% | [8]; at 33.0 µM 99% | [8]; at 100.0 µM 98% | [9]; [17] 98% | [9]; at 50.0 µM 93.2% | [10]; at 33.0 µM 99% | [10]; [17] 99% | [10]; at 50.0 µM 92.7% | [10]; at 100.0 µM 97% | [11]; at 33.0 µM 98% | [11]; at 100.0 µM 97% | [12]; at 33.0 µM 98% | [12]; at 100.0 µM 98% | [13]; at 33.0 µM 98% | [13]; at 100.0 µM 98% | [14]; [17] 99% | [14]; at 50.0 µM 90%
inactive: [1]; at 1.2 µM -38% | [1]; at 3.7 µM -36% | [1]; at 11.0 µM -20% | [2]; at 1.2 µM -25% | [2]; at 3.7 µM -26% | [2]; at 11.0 µM -3% | [3]; at 1.2 µM -34% | [3]; at 3.7 µM -28% | [3]; at 11.0 µM -56% | [4]; at 1.2 µM 12% | [4]; at 3.7 µM 1% | [4]; [16] 40% | [4]; at 11.0 µM 29% | [5]; at 1.2 µM -28% | [5]; at 3.7 µM -32% | [5]; [16] 3% | [5]; at 11.0 µM -2% | [6]; at 1.2 µM -9% | [6]; at 3.7 µM -8% | [7]; [16] 36% | [8]; at 1.2 µM -13% | [8]; at 3.7 µM 0% | [8]; at 11.0 µM 25% | [9]; [16] 59% | [10]; at 1.2 µM -8% | [10]; at 3.7 µM -5% | [10]; [16] 32% | [10]; at 11.0 µM 13% | [11]; at 1.2 µM -47% | [11]; at 3.7 µM -48% | [11]; at 11.0 µM -6% | [12]; at 1.2 µM 7% | [12]; at 3.7 µM 12% | [12]; at 11.0 µM 67% | [13]; at 1.2 µM -15% | [13]; at 3.7 µM -23% | [13]; at 11.0 µM 32% | [14]; [16] 43%

COC(=O)c1oc([N+](=O)[O-])c(Cl)c1Cl
active: [1]; at 1.2 µM 78% | [1]; at 11.0 µM 71% | [1]; at 33.0 µM 95% | [1]; at 100.0 µM 99% | [2]; at 33.0 µM 89% | [2]; at 100.0 µM 99% | [3]; at 1.2 µM 95% | [3]; at 3.7 µM 93% | [3]; at 11.0 µM 93% | [3]; at 33.0 µM 98% | [3]; at 100.0 µM 98% | [4]; at 1.2 µM 95% | [4]; at 3.7 µM 79% | [4]; at 11.0 µM 86% | [4]; at 33.0 µM 96% | [4]; [17] 99% | [4]; at 50.0 µM 97% | [4]; at 100.0 µM 98% | [5]; at 1.2 µM 94% | [5]; at 3.7 µM 70% | [5]; at 11.0 µM 73% | [5]; at 33.0 µM 99% | [5]; [17] 100% | [5]; at 50.0 µM 99.7% | [5]; at 100.0 µM 99% | [6]; at 1.2 µM 99% | [6]; at 3.7 µM 71% | [6]; at 11.0 µM 90% | [6]; at 33.0 µM 99% | [6]; at 100.0 µM 99% | [7]; [17] 99% | [7]; at 50.0 µM 99% | [8]; at 1.2 µM 98% | [8]; at 11.0 µM 79% | [8]; at 33.0 µM 92% | [8]; at 100.0 µM 99% | [9]; [17] 99% | [9]; at 50.0 µM 98.5% | [10]; at 1.2 µM 71% | [10]; at 33.0 µM 97% | [10]; [17] 100% | [10]; at 50.0 µM 99.2% | [10]; at 100.0 µM 98% | [11]; at 11.0 µM 74% | [11]; at 33.0 µM 99% | [11]; at 100.0 µM 99% | [12]; at 1.2 µM 77% | [12]; at 11.0 µM 78% | [12]; at 33.0 µM 99% | [12]; at 100.0 µM 99% | [13]; at 1.2 µM 82% | [13]; at 11.0 µM 78% | [13]; at 33.0 µM 96% | [13]; at 100.0 µM 96% | [14]; [17] 99% | [14]; at 50.0 µM 99.5% | [15]; at 1.2 µM 93% | [15]; at 3.7 µM 92% | [15]; at 11.0 µM 89% | [15]; at 33.0 µM 98% | [15]; at 100.0 µM 99%
inactive: [1]; at 3.7 µM 66% | [2]; at 1.2 µM 26% | [2]; at 3.7 µM 22% | [2]; at 11.0 µM 39% | [4]; [16] 21% | [5]; [16] 35% | [7]; [16] 36% | [8]; at 3.7 µM 45% | [9]; [16] 10% | [10]; at 3.7 µM 41% | [10]; [16] 47% | [10]; at 11.0 µM 34% | [11]; at 1.2 µM 64% | [11]; at 3.7 µM 51% | [12]; at 3.7 µM 62% | [13]; at 3.7 µM 57% | [14]; [16] 58%
